Assay results: the supplement of paper PMC8728848
This excerpt belongs to a sample that is enriched for the strongest signals.

B1: Ficolin A (Rattus norvegicus), Q9WTS8 (protein)
chain: MWWPMLWAFPVLLCLCSSQALGQESGACPDVKIVGLGAQDKVAVIQSCPSFPGPPGPKGEPGSPAGRGERGLQGSPGKMGPPGSKGEPGTMGPPGVKGEKGERGTASPLGQKELGDALCRRGPRSCKDLLTRGIFLTGWYTIYLPDCRPLTVLCDMDVDGGGWTVFQRRVDGSINFYRDWDSYKRGFGNLGTEFWLGNDYLHLLTANGNQELRVDLREFQGQTSFAKYSSFQVSGEQEKYKLTLGQFLEGTAGDSLTKHNNMAFSTHDQDNDTNGGKNCAALFHGAWWYHDCHQSNLNGRYLPGSHESYADGINWLSGRGHRYSYKVAEMKIRAS
B2: PMA (Polygonatum multiflorum) (protein)
chain: LLTTTLFVFISSTRSLASTNVLYSDVGNAILNAKESLIYGDYRLDMQSDCNLVLYNKAAPYWASGTRWSWGGNCHLNLQSNGELVMYAYLGRTRIAIWRSGIISATGSYALVLKYDGALHVHGPSLWSTNATGPTTPTTASWSIDSTLWSGDVATIGPTIANGDYKLELLDTCNLTLSNTKTGQVLWYTNTTDWVHDCYVNIEGNGELKIKYLGGATLWSNKVGAGYTNNYVLGLRPDGKLDTYNAPIWSPTIGPGVHVAPAVYNASSNAVAAEGNGEKIAMVTGRAKNST

Key:
Assay in all cases: glycan array binding signal (z-score within array); higher = stronger binding
Details in all cases: glycan notation: IUPAC condensed, linker removed
[1] = target: Fuc(a1-2)[GalNAc(a1-3)]Gal(b1-4)GlcNAc
Summary of the method: (§1)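 Glycan array binding is given as a within-array Z-score, which can be read as non-binding when negative. The arrays, 3228 of them, came from the Consortium for Functional Glycomics database and were retained only where the protein sequence was available. Z-scores were averaged across arrays of the same protein sequence at different concentrations or buffers and across linkers.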

Gal(a1-3)Gal(b1-4)Glc = target: Gal(a1-3)Gal(b1-4)Glc
Summary of the method: as §1

[2] = target: Gal(a1-3)Gal(b1-4)[Fuc(a1-3)]GlcNAc
Summary of the method: as §1

[3] = target: Gal(b1-3)[Fuc(a1-4)]GlcNAc
Summary of the method: as §1

Gal(b1-4)Glc6S = target: Gal(b1-4)Glc6S
Summary of the method: as §1

Glc(b1-4)Glc = target: Glc(b1-4)Glc
Summary of the method: as §1

[4] = target: GlcNAc(a1-6)Gal(b1-4)GlcNAc
Summary of the method: as §1

[5] = target: GlcNAc(b1-2)Man(a1-3)[GlcNAc(b1-2)Man(a1-6)]Man(b1-4)GlcNAc(b1-4)GlcNAc
Summary of the method: as §1

GlcNAc(b1-3)Gal(b1-4)Glc = target: GlcNAc(b1-3)Gal(b1-4)Glc
Summary of the method: as §1

[6] = target: GlcNAc(b1-3)Gal(b1-4)GlcNAc
Summary of the method: as §1

[7] = target: Man(a1-2)Man(a1-3)[Man(a1-2)Man(a1-6)]Man(a1-6)[Man(a1-2)Man(a1-2)Man(a1-3)]Man
Summary of the method: as §1

[8] = target: Neu5Ac(a2-3)Gal(b1-3)[Fuc(a1-4)]GlcNAc(b1-3)Gal(b1-4)[Fuc(a1-3)]GlcNAc
Summary of the method: as §1

[9] = target: Neu5Ac(a2-3)Gal(b1-3)[Neu5Ac(a2-6)]GalNAc
Summary of the method: as §1

[10] = target: Neu5Ac(a2-3)Gal(b1-4)GlcNAc(b1-2)Man(a1-3)[Neu5Ac(a2-6)Gal(b1-4)GlcNAc(b1-2)Man(a1-6)]Man(b1-4)GlcNAc(b1-4)GlcNAc
Summary of the method: as §1

[11] = target: Neu5Ac(a2-3)Gal(b1-4)GlcNAc(b1-3)Gal(b1-3)GlcNAc
Summary of the method: as §1

[12] = target: Neu5Ac(a2-3)[GalNAc(b1-4)]Gal(b1-4)Glc
Summary of the method: as §1

Neu5Ac(a2-6)Gal = target: Neu5Ac(a2-6)Gal
Summary of the method: as §1

Neu5Ac(a2-8)Neu5Ac = target: Neu5Ac(a2-8)Neu5Ac
Summary of the method: as §1

[13] = target: Neu5Ac(a2-8)Neu5Ac(a2-8)Neu5Ac(a2-3)[GalNAc(b1-4)]Gal(b1-4)Glc
Summary of the method: as §1

[14] = target: Neu5Ac(b2-6)Gal(b1-4)GlcNAc
Summary of the method: as §1

[15] = target: Fuc(a1-2)[GalNAc(a1-3)]Gal(b1-4)Glc
Summary of the method: as §1

[16] = target: Fuc(a1-2)[GalNAc(a1-3)]Gal(b1-4)[Fuc(a1-3)]GlcNAc
Summary of the method: as §1

Gal(a1-4)Gal(b1-4)Glc = target: Gal(a1-4)Gal(b1-4)Glc
Summary of the method: as §1

Gal(b1-3)Gal = target: Gal(b1-3)Gal
Summary of the method: as §1

Gal(b1-4)GlcNAc = target: Gal(b1-4)GlcNAc
Summary of the method: as §1

[17] = target: Gal(b1-4)GlcNAc(b1-2)Man(a1-3)[Gal(b1-4)GlcNAc(b1-2)Man(a1-6)]Man(b1-4)GlcNAc(b1-4)GlcNAc
Summary of the method: as §1

GalNAc(a1-3)Gal = target: GalNAc(a1-3)Gal
Summary of the method: as §1

GalNAc(b1-4)GlcNAc = target: GalNAc(b1-4)GlcNAc
Summary of the method: as §1

GlcNAc(b1-3)Gal = target: GlcNAc(b1-3)Gal
Summary of the method: as §1

[18] = target: GlcNAc(b1-6)Gal(b1-4)GlcNAc
Summary of the method: as §1

[19] = target: Man(a1-2)Man(a1-2)Man(a1-6)[Man(a1-3)]Man
Summary of the method: as §1

[20] = target: Man(a1-2)Man(a1-3)[Man(a1-2)Man(a1-6)]Man
Summary of the method: as §1

[21] = target: Man(a1-3)[Man(a1-6)]Man(a1-6)[Man(a1-3)]Man(b1-4)GlcNAc(b1-4)GlcNAc
Summary of the method: as §1

[22] = target: Neu5Ac(a2-3)Gal(b1-3)[Neu5Ac(a2-3)Gal(b1-4)]GlcNAc
Summary of the method: as §1

Neu5Ac(a2-3)Gal(b1-4)Glc = target: Neu5Ac(a2-3)Gal(b1-4)Glc
Summary of the method: as §1

Neu5Ac(a2-6)Gal(b1-4)Glc = target: Neu5Ac(a2-6)Gal(b1-4)Glc
Summary of the method: as §1

[23] = target: Neu5Ac(a2-8)Neu5Ac(a2-8)Neu5Ac(a2-8)Neu5Ac(a2-3)[GalNAc(b1-4)]Gal(b1-4)Glc
Summary of the method: as §1

Row | Binder | glycan array binding signal (z-score) [1] | glycan array binding signal (z-score) (Gal(a1-3)Gal(b1-4)Glc) | glycan array binding signal (z-score) [2] | glycan array binding signal (z-score) [3] | glycan array binding signal (z-score) (Gal(b1-4)Glc6S) | glycan array binding signal (z-score) (Glc(b1-4)Glc) | glycan array binding signal (z-score) [4] | glycan array binding signal (z-score) [5] | glycan array binding signal (z-score) (GlcNAc(b1-3)Gal(b1-4)Glc) | glycan array binding signal (z-score) [6] | glycan array binding signal (z-score) [7] | glycan array binding signal (z-score) [8] | glycan array binding signal (z-score) [9] | glycan array binding signal (z-score) [10] | glycan array binding signal (z-score) [11] | glycan array binding signal (z-score) [12] | glycan array binding signal (z-score) (Neu5Ac(a2-6)Gal) | glycan array binding signal (z-score) (Neu5Ac(a2-8)Neu5Ac) | glycan array binding signal (z-score) [13] | glycan array binding signal (z-score) [14] | glycan array binding signal (z-score) [15] | glycan array binding signal (z-score) [16] | glycan array binding signal (z-score) (Gal(a1-4)Gal(b1-4)Glc) | glycan array binding signal (z-score) (Gal(b1-3)Gal) | glycan array binding signal (z-score) (Gal(b1-4)GlcNAc) | glycan array binding signal (z-score) [17] | glycan array binding signal (z-score) (GalNAc(a1-3)Gal) | glycan array binding signal (z-score) (GalNAc(b1-4)GlcNAc) | glycan array binding signal (z-score) (GlcNAc(b1-3)Gal) | glycan array binding signal (z-score) [18] | glycan array binding signal (z-score) [19] | glycan array binding signal (z-score) [20] | glycan array binding signal (z-score) [21] | glycan array binding signal (z-score) [22] | glycan array binding signal (z-score) (Neu5Ac(a2-3)Gal(b1-4)Glc) | glycan array binding signal (z-score) (Neu5Ac(a2-6)Gal(b1-4)Glc) | glycan array binding signal (z-score) [23]
1 | B1 | -0.02 | -0.071 | -0.105 | -0.069 | -0.092 | -0.11 | 17.3 | -0.048 | -0.056 | -0.094 | -0.092 | -0.064 | 0.325 | -0.027 | -0.098 | 0.265 | -0.042 | 0.58 | -0.047 | 1.16 |  |  |  |  |  |  |  |  |  |  |  |  |  |  |  |  | 
2 | B2 |  |  |  |  |  |  |  | 5.03 |  |  |  |  |  |  |  |  |  |  |  |  | -0.249 | -0.236 | -0.244 | -0.195 | -0.068 | 7.37 | -0.253 | -0.246 | -0.263 | -0.255 | 5.65 | 4.98 | 2.16 | -0.191 | -0.233 | -0.255 | -0.245
